From PubChem BioAssay (NCATS)
Where “and” joins values, the source holds several entries; their conditions need not be identical. Equal entries are not always repeated. Records with an inconclusive call do not appear. Where a call stands in place of a potency, no number is given. More than one record can exist for a structure, and the calls need not agree. Calls of active or inactive are those of the source. Unless noted, calls follow the shape of the dose curve; as a rule, active = well fitted curve in the direction sought with a large enough effect; inconclusive = small, poorly fitted or top-dose-only effect, or another doubt; inactive = no such curve, though single readings can be large; an effect the other way counts as inactive or inconclusive.

Key:
[1] = High-throughput drug toxicity screening in the BPDCN cell line Cal-1 (AID 1224825; call rule not given here); conditions: Cal-1 BPDCN cell viability, qHTS; at 45.8 µM (top of the series) unless noted
Outline: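 500 Cal-1 cells/well, RPMI + glutamine + 10% FBS (phenol red-free); cpd added by pin tool; 48 h, 37C, 5% CO2; CTG 15 min RT, lumi read. Normalised: DMSO 100%, bortezomib 9.2 uM 0%.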

[2] = qHTS assay for measurement of the activity of small molecule inhibitors on Zika virus induced Caspase-3 activity in human iPSC derived neural progenitor cells (hNPCs) (AID 1224857); also: nearly all actives have a fitted effect of over 65% in size; also: potency is read from the fitted curve at half-maximal effect
Outline: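 Zika virus (2 FFU/cell) infection of human iPSC-derived NPCs, 6 h, following 1 h compound preincubation. Read-out: Caspase-Glo 3/7 luminescence.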

[3] = qHTS assay for measurement of the activity of small molecule inhibitors on Zika virus induced Caspase-3 activity in human astrocytoma cells (AID 1224859); also: potency is read from the fitted curve at half-maximal effect
Outline: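 Caspase activation in ZIKV-infected SNB-19 cells (2 FFU/cell, 6 h) measured by Caspase-Glo 3/7 luminescence after 30 min RT; compound pre-incubated 1 h; normalised to uninfected and infected controls.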

[4] = qHTS Screen of the MIPE 4.0 Collection Against Ewings Sarcoma (RDES) (AID 1259252); also: nearly all actives have a fitted effect of over 35% in size; also: potency is read from the fitted curve at half-maximal effect
Outline: (§1)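 After a 4 h attachment period in RPMI/5% FBS, cells were pin-dosed with test compounds; DMSO served as negative and 9.2 uM bortezomib (final) as positive control. Luminescent CellTiter-Glo signal at 48 h defined viability.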

[5] = qHTS Screen of the MIPE 4.0 Collection Against Ewings Sarcoma (EW8) (AID 1259255); also: nearly all actives have a fitted effect of over 35% in size; also: potency is read from the fitted curve at half-maximal effect
Outline: as §1

[6] = qHTS Screen of the MIPE 4.0 Collection Against Ewings Sarcoma (TC32) (AID 1259256); also: nearly all actives have a fitted effect of over 45% in size; also: potency is read from the fitted curve at half-maximal effect
Outline: as §1

[7] = qHTS assay to identify small molecule inhibitors of chordoma cells - UCH-2 (AID 1259356)
[8] = qHTS assay to identify small molecule inhibitors of chordoma cells - UCH-1 (AID 1259355); also: nearly all actives have a fitted effect of over 55% in size
Outline: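 Seed 800 cells per well; incubate overnight at 37 C, 5% CO2. Add test compounds (15 concentrations), then the auranofin–topoisomerase-agent combination. Incubate 48hr, add CellTiter-Glo, wait 30min, read luminescence.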

[9] = Identifying Small Molecule Inhibitors of Pancreatic Cancer Stem Cells (A2780, Spheroid) (AID 1259357); conditions: Potency: A2780 spheroid viability;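 also: spheroids pre-formed over 14 days in stem cell medium on hydrogel; compound exposure lasted 48 h before the ATP luminescence read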
Outline: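 After a 4 h attachment period, compounds were pinned into wells and cultures held 48 h under standard incubator conditions. Viability was then measured as CellTiter-Glo luminescence following 10 min at room temperature.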

SMILES | viability (% of control) [1] [%] | Potency [2] | Potency [3] | Potency [4] | Potency [5] | Potency [6] | Potency [7] | Potency [8] | Potency [9] | activity, negative = inhibition [8]
CN(C)C(=O)[C@H](O)[C@H](Cc1ccccc1)NC(=O)c1cc2cc(Cl)ccc2[nH]1 | 43.4 | inactive | inactive | 18.7 µM (active) | 23.5 µM (active) |  |  |  |  | 
CN(C)C(=O)COC(=O)Cc1ccc(OC(=O)c2ccc(N=C(N)N)cc2)cc1 | 104 | inactive | inactive | 16.6 µM (active) |  | 0.0469 µM (active) | inactive |  |  | 
CC(=O)NC[C@H]1CN(c2ccc(N3CCOCC3)c(F)c2)C(=O)O1 | 105 | inactive | inactive | inactive |  |  | inactive | inactive |  | 
CCC[C@@H]1C[C@@H](C(=O)N[C@@H]([C@H]2O[C@H](SC)[C@H](O)[C@@H](O)[C@H]2O)[C@@H](C)O)N(C)C1 | 114 | inactive | inactive | inactive | inactive | inactive | inactive |  |  | 
NNc1nncc2ccccc12 | 104 | inactive | inactive | inactive | inactive | inactive | inactive |  |  | 
Nc1nc(Cl)nc2c1ncn2[C@H]1C[C@H](O)[C@@H](CO)O1 | 12 | inactive | inactive | 0.235 µM (active) | 0.372 µM (active) | 0.296 µM (active) | inactive | inactive |  | 
Cc1cc2cc3c(C)cc(=O)oc3c(C)c2o1 | 8.43 | inactive | inactive | 7.43 µM (active) |  | 16.6 µM (active) | inactive |  |  | 
CN1C(C(=O)Nc2ccccn2)=C(O)c2sccc2S1(=O)=O | 90.4 | inactive | inactive | 5.9 µM (active) | inactive | inactive | inactive |  |  | 
CCCCCCCCOc1ccccc1C(=O)Nc1ccc(C(=O)OCC[N+](C)(CC)CC)cc1 | 14.9 | 16.6 µM (active) and inactive | inactive | inactive | 16.6 µM (active) |  | inactive |  |  | 
COc1c(O)cc2c(c1O)[C@@H]1O[C@H](CO)[C@@H](O)[C@H](O)[C@H]1OC2=O | 97.8 | inactive | inactive | inactive | inactive |  | inactive | inactive |  | 
COCCCOc1ccnc(CS(=O)c2nc3ccccc3[nH]2)c1C (stereo not given) | 104 | inactive | inactive | inactive | inactive | 8.33 µM (active) | inactive |  |  | 
c1ccc2[nH]c(-c3cscn3)nc2c1 | 102 | 16.6 µM (active) | 16.6 µM (active) | inactive | inactive |  | inactive | inactive |  | 
Cn1c(NCCN(CCO)CCCc2ccc([N+](=O)[O-])cc2)cc(=O)n(C)c1=O | 67.6 | inactive | inactive | 20.9 µM (active) |  |  | inactive | inactive |  | 
C[C@H](Cn1cnc2c(N)ncnc21)OCP(=O)(O)O | 130 | inactive | inactive | inactive | inactive |  | inactive | inactive |  | 
COc1c2occc2cc2ccc(=O)oc12 | 93.5 | inactive | inactive | inactive | inactive |  | inactive | inactive |  | 
COC(=O)N[C@H](C(=O)N[C@@H](Cc1ccccc1)[C@@H](O)CN(Cc1ccc(-c2ccccn2)cc1)NC(=O)[C@@H](NC(=O)OC)C(C)(C)C)C(C)(C)C | 107 | inactive | inactive | inactive | inactive | inactive |  |  |  | 
O=C(O)CCNC(=O)c1ccc(N=Nc2ccc(O)c(C(=O)O)c2)cc1 | 130 | inactive | inactive | 9.35 µM (active) |  |  | inactive | inactive |  | 
CCOC(=O)C1=C(O)C(=O)N(Cc2ccccc2)C1 | 112 | inactive | inactive | inactive | inactive |  |  |  | inactive | 
Nc1ccc(S(N)(=O)=O)cc1 | 112 | inactive | inactive | inactive | inactive | inactive | inactive |  |  | 
CC1(C)NC(=O)N(c2ccc([N+](=O)[O-])c(C(F)(F)F)c2)C1=O | 105 | inactive | inactive | inactive | inactive | inactive | inactive | inactive |  | 
COc1cc2nc(N3CCN(C(=O)C4CCCO4)CC3)nc(N)c2cc1OC (stereo not given) | 88.2 | inactive and 13.2 µM (active) | 14.8 µM (active) | inactive | inactive | inactive | inactive |  |  | -3.3% [at 1.88 µM] (inactive)
